“And” between values parts separate entries of the source, which are not always exact repeats. Identical values can stand only once. The campaign covered roughly 5,500 compounds. About 2,000 (36%) were called active. Inconclusive results (about 18%) are left out. No stated cut-off is given here; in the data, active means normalized growth mostly below about 0.91 (no sharp cut-off); inconclusive means no clear call, values can overlap the other calls; inactive means mostly above about 0.92. The list shows a part of the results.
Assay: chemical genetic growth profiling, strain panel (AID 1159580);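 further: tested at 20 µM; growth read once vehicle control cultures reached saturation at 30 °C; 1 = growth at the plate median or of vehicle wells; lower values mean less growth of the strain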
Details: S. cerevisiae deletion strains, growth OD

Measured: normalized growth

CC(=O)O[C@H]1CC[C@]2(C)C3CC[C@@]4(C)C(CC5O[C@@]6(CCC(C)CO6)[C@@H](C)C54)C3CC[C@@H]2C1 (stereo not given in full)
inactive: locus YAL021C, strain ccr4, active compounds read low 1.02 | locus YAL026C, strain drs2, active compounds read low 1.02 | locus YAL030W, strain snc1, active compounds read low 1.01 | locus YBL061C, strain skt5, active compounds read low 1.01 | locus YBR009C, strain hhf1, active compounds read low 1.03 | locus YBR021W, strain FUR4, active compounds read low 0.996 | locus YBR023C, strain chs3, active compounds read low 1.01 | locus YBR171W, strain sec66, active compounds read low 1.03 | locus YBR229C, strain ROT2, active compounds read low 0.99 | locus YBR231C, strain swc5, active compounds read low 1 | locus YBR279W, strain paf1, active compounds read low 1.01 | locus YCL011C, strain gbp2, active compounds read low 1 | locus YCL016C, strain dcc1, active compounds read low 1.01 | locus YCL029C, strain bik1, active compounds read low 0.993 | locus YCL069W, strain vba3, active compounds read low 1.02 | locus YCR088W, strain abp1, active compounds read low 1.02 | locus YDL005C, strain med2, active compounds read low 1.03 | locus YDL035C, strain GPR1, active compounds read low 1.03 | locus YDL040C, strain nat1, active compounds read low 1 | locus YDL074C, strain BRE1, active compounds read low 1.02 | locus YDL101C, strain DUN1, active compounds read low 0.986 | locus YDL185W, strain tfp1, active compounds read low 0.986 | locus YDL192W, strain arf1, active compounds read low 0.997 | locus YDR001C, strain nth1, active compounds read low 1.01 | locus YDR069C, strain doa4, active compounds read low 1.01 | locus YDR101C, strain arx1, active compounds read low 0.992 | locus YDR137W, strain rgp1, active compounds read low 1.04 | locus YDR159W, strain sac3, active compounds read low 1.01 | locus YDR162C, strain NBP2, active compounds read low 1.02 | locus YDR195W, strain ref2 1.03 | locus YDR297W, strain sur2, active compounds read low 1 | locus YDR318W, strain mcm21, active compounds read low 0.997 | locus YDR334W, strain swr1, active compounds read low 1.03 | locus YDR335W, strain msn5, active compounds read low 1.02 | locus YDR388W, active compounds read low 0.991 | locus YDR392W, strain spt3, active compounds read low 1.03 | locus YDR502C, strain sam2, active compounds read low 0.977 | locus YEL003W, strain gim4, active compounds read low 1.03 | locus YEL037C, strain rad23, active compounds read low 1.02 | locus YEL061C, strain CIN8 (second series), active compounds read low 1.05 | locus YEL061C, strain CIN8, active compounds read low 1 | locus YER015W, strain faa2, active compounds read low 1.01 | locus YER016W, strain bim1, active compounds read low 1 | locus YER110C, active compounds read low 0.991 | locus YER111C, strain swi4, active compounds read low 1.02 | locus YER155C, strain BEM2 (second series), active compounds read low 1.04 | locus YER155C, strain BEM2, active compounds read low 0.975 | locus YER167W, strain BCK2, active compounds read low 0.998 | locus YFR010W, strain ubp6, active compounds read low 1.01 | locus YGL078C, strain dbp3, active compounds read low 0.98 | locus YGL167C, strain pmr1, active compounds read low 1 | locus YGL173C, strain kem1, active compounds read low 1.01 | locus YGL227W, strain vid30, active compounds read low 1.02 | locus YGL240W, strain doc1, active compounds read low 1.02 | locus YGL248W, strain PDE1, active compounds read low 0.985 | locus YGL253W, strain hxk2, active compounds read low 1.01 | locus YGR135W, strain pre9, active compounds read low 0.97 | locus YGR229C, strain SMI1, active compounds read low 1.08 | locus YGR252W, strain gcn5, active compounds read low 0.949 | locus YHR013C, strain ard1, active compounds read low 1.01 | locus YHR027C, strain rpn1, active compounds read low 1.02 | locus YHR030C, strain SLT2, active compounds read low 0.989 and 0.998 | locus YHR079C, strain IRE1 (second series), active compounds read low 0.989 | locus YHR079C, strain IRE1, active compounds read low 1.01 | locus YHR094C, strain hxt1, active compounds read low 0.996 | locus YHR129C, strain ARP1, active compounds read low 0.996 | locus YHR142W, strain chs7, active compounds read low 1.03 | locus YHR200W, strain rpn10, active compounds read low 0.989 | locus YIL066C, strain RNR3, active compounds read low 1.01 | locus YIL073C, strain SPO22, active compounds read low 1.06 | locus YIL125W, strain kgd1, active compounds read low 1 | locus YIR030C, strain dcg1, active compounds read low 0.992 | locus YJL092W, strain hpr5, active compounds read low 1.03 | locus YJL095W, strain BCK1 (second series), active compounds read low 1 | locus YJL095W, strain BCK1, active compounds read low 0.987 and 1.01 | locus YJL115W, strain asf1, active compounds read low 1.01 | locus YJL129C, strain trk1, active compounds read low 1.03 | locus YJL134W, strain LCB3, active compounds read low 0.987 | locus YJL154C, strain vps35, active compounds read low 1.01 | locus YJL164C, strain tpk1, active compounds read low 1.01 | locus YJL166W, strain qcr8, active compounds read low 1.01 | locus YJL168C, strain set2, active compounds read low 0.993 | locus YJL187C, strain SWE1 (second series), active compounds read low 0.975 | locus YJL187C, strain SWE1, active compounds read low 1.01 | locus YJR043C, strain POL32, active compounds read low 1.01
